Results from PubChem BioAssay (NCATS).
Results filed as inconclusive are left out. Activity calls are given as the source filed them. Calls follow the shape of the dose curve; as a rule, active = well fitted curve in the direction sought with a large enough effect; inconclusive = small, poorly fitted or top-dose-only effect, or another doubt; inactive = no such curve, though single readings can be large; an effect the other way counts as inactive or inconclusive. Where a SMILES comes first, the peptide text is derived from it. [ ]: non-standard residue; d: D form. Ala(indol-2-yl) = N[C@@H](Cc1cc2ccccc2[nH]1)C(=O)O; Aib = CC(C)(N)C(=O)O

Tested on: NIH3T3
Assay: Cytotoxic Profiling of Annotated Libraries Using Quantitative High-Throughput Screening (AID 1296008); also: nearly all actives have a fitted effect of over 60% in size
Details: Five cell lines viability, CellTiter-Glo ATP luminescence, 48-72 h; max response: hits give low values
How it was run: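 Compounds were pin-transferred onto cells and incubated 48 or 72 hr at 37 degree Celsius, 95% humidity. CellTiter-Glo was added, plates sat 10 min at room temperature, then ATP-coupled luminescence was imaged as the viability read-out.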
% is scaled to controls: 0 for no effect and ±100 for the full control effect; potency is read from the fitted curve at half-maximal effect.

Structure (SMILES)	max response	Potency
CC1CCCC(=O)CCC/C=C/c2cc(O)cc(O)c2C(=O)O1 (stereo not given)	-2.03% (inactive)	
CC(=O)OC[C@]12C[C@H](O)C(C)=C[C@H]1O[C@@H]1[C@H](O)[C@@H](O)[C@@]2(C)[C@]12CO2		1.43 µM (active)
CC[C@H]1C[C@@H]2CC[C@@H](O2)[C@@H](C)C(=O)O[C@H](CC)C[C@H]2CC[C@H](O2)[C@H](C)C(=O)O[C@@H](C)C[C@@H]2CC[C@@H](O2)[C@@H](C)C(=O)O[C@H](CC)C[C@H]2CC[C@H](O2)[C@H](C)C(=O)O1		0.0385 µM (active)
CC(=O)OC[C@]12C[C@H](O)C(C)=C[C@H]1O[C@@H]1[C@H](O)[C@@H](OC(C)=O)[C@@]2(C)[C@]12CO2		0.0453 µM (active)
CO[C@H]1[C@H](O)[C@H](O[C@H]2CC[C@]3(C=O)C4CC[C@]5(C)[C@H](C6=CC(=O)OC6)CC[C@]5(O)C4CC[C@@H]3C2)O[C@@H](C)[C@@H]1O (stereo not given in full)	-5% (inactive)	
C[C@H]1O[C@@H](n2cnc3c(N)ncnc32)C[C@@H]1O	1.47% (inactive)	
CO[C@H]1[C@@H](O)[C@@H](C)O[C@@H](O[C@@H]2C=C3C(OC(C)=O)CC4(O)C(CC[C@]5(C)[C@@H](C6=CC(=O)OC6)CC[C@]45O)[C@@]3(C)CC2)[C@@H]1O (stereo not given in full)	-11.7% (inactive)	
CN(C)c1cc2c(cc1Sc1nc3c(N)nccc3n1CCNCC(C)(C)C)OCO2		1.03 µM (active)

Tested on: C33A
Assay: Primary qHTS to identify gynecologic anti-cancer compounds using libraries of approved drugs and bioactive compounds (AID 1345084); also: nearly all actives have a fitted effect of over 55% in size
Details: Gynecologic cancer cell panel viability, ATPlite luminescence, 48 h; series mostly up to 57.5 µM
How it was run: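 48 h compound exposure at 37 C, 5% CO2; five-point qHTS. ATPlite luminescence readout of cell ATP.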

Structure (SMILES)	Potency	activity change, negative = cytotoxicity
CCC(C)/C=C(C)/C=C/C1=CC2=C(Cl)C(=O)C(C)(OC(C)=O)C(=O)C2=CO1 (stereo not given)	inactive	
COC1CC(O[C@H]2CC[C@]3(C)C4CC[C@]5(C)[C@@H](C6=CC(=O)OC6)[C@@H](OC(C)=O)C[C@]5(O)C4CC[C@@H]3C2)OC(C)C1O (stereo not given in full)	891 nM (active)	
C[C@H]1O[C@@H](O[C@H]2CC[C@]3(C=O)C4CC[C@]5(C)[C@@H](C6=CC(=O)OC6)CC[C@]5(O)[C@@H]4CC[C@]3(O)C2)C[C@@H](O)[C@@H]1O (stereo not given in full)	89.1 nM (active)	
COC1CC(O[C@H]2CC[C@@]3(C)C(CCC4C3CC[C@]3(C)[C@@H](C5=CC(=O)OC5)CC[C@]43O)C2)OC(C)C1O (stereo not given in full)	100 nM (active)	
CC(C)(C)[C@]1(O)C[C@@H]2OC(=O)C[C@@]23C(=O)O[C@@H]2OC(=O)[C@@H](O)[C@]213	inactive	
C[C@H]1C/C=C/[C@H]2[C@@H]3O[C@]3(C)[C@@H](C)[C@H]3[C@H](Cc4ccccc4)NC(=O)[C@]32OC(=O)O/C=C/[C@@](C)(O)C1=O	inactive	
CNC(=O)c1cc(C#N)cc(C)c1NC(=O)c1cc(Br)nn1-c1ncccc1Cl	inactive	
OCc1nnc2n1-c1ccc(Cl)cc1C(c1ccccc1Cl)=NC2	inactive	
CN[C@@H]1C[C@H]2O[C@@](C)([C@@H]1OC)n1c3ccccc3c3c4c(c5c6ccccc6n2c5c31)C(=O)NC4	1260 nM (active)	
COC1CC(O[C@H]2CC[C@]3(C=O)C4CC[C@]5(C)[C@@H](C6=CC(=O)OC6)CC[C@]5(O)[C@@H]4CC[C@@H]3C2)OC(C)C1O[C@@H]1O[C@H](CO)[C@@H](O[C@@H]2O[C@H](CO)[C@@H](O)[C@H](O)[C@H]2O)[C@H](O)[C@H]1O (stereo not given in full)	178 nM (active)	
CC[C@@H]1C[C@H]2CC[C@H](O2)[C@H](C)C(=O)O[C@@H](C)C[C@@H]2CC[C@@H](O2)[C@@H](C)C(=O)O[C@H](CC)C[C@H]2CC[C@H](O2)[C@H](C)C(=O)O[C@@H](C)C[C@@H]2CC[C@@H](O2)[C@@H](C)C(=O)O1	316 nM (active)	
CO[C@@H]1C[C@H](O[C@H]2CC[C@@]3(C)C(CCC4C3CC[C@]3(C)[C@@H](C5=CC(=O)OC5)[C@@H](OC(C)=O)CC43O)C2)O[C@H](C)[C@@H]1O[C@H]1O[C@H](CO[C@@H]2O[C@H](CO)[C@@H](O)[C@H](O)[C@H]2O)[C@@H](O)[C@H](O)[C@H]1O (stereo not given in full)	631 nM (active)	
CC(=O)O[C@@H]1[C@@H](O)[C@H]2O[C@@H]3C=C(C)[C@@H](O)C[C@]3(CO)[C@]1(C)[C@]21CO1	3550 nM (active)	
CO[C@H]1C[C@H](O[C@H]2CC[C@@]3(C)C(=CCC4C3CC[C@]3(C)[C@@H](C5=CC(=O)OC5)CC[C@]43O)C2)O[C@@H](C)[C@@H]1O[C@@H]1O[C@H](CO[C@@H]2O[C@H](CO)[C@@H](O)[C@H](O)[C@H]2O)[C@@H](O)[C@H](O)[C@H]1O (stereo not given in full)		5.08% [at 11.6 µM] (inactive)
C=C1[C@@H](C)[C@H]2[C@H](Cc3ccccc3)NC(=O)[C@]23[C@H](OC(C)=O)/C=C/[C@](C)(O)C(=O)[C@@H](C)C/C=C/[C@H]3[C@@H]1O	inactive	
c1cncc(OC[C@@H]2CCN2)c1	inactive	

Structure (SMILES)	Potency	activity change, negative = cytotoxicity
CC(=O)OC[C@]12C[C@H](OC(=O)CC(C)C)C(C)=C[C@H]1O[C@@H]1[C@H](O)C[C@@]2(C)[C@]12CO2	2820 nM (active)	
CNc1ccc2oc(C[C@H]3O[C@@]4(CC[C@H]3C)O[C@H](C(C)C(=O)c3ccc[nH]3)[C@H](C)C[C@H]4C)nc2c1C(=O)O (stereo not given in full)	11200 nM (active)	
C[N@@+]1(CC2CC2)CC[C@]23c4c5ccc(O)c4O[C@H]2C(=O)CC[C@@]3(O)[C@H]1C5	inactive	
COc1ccc2c3c([nH]c2c1)C(C=C(C)C)N1C(=O)C2CCCN2C(=O)C1C3 (stereo not given)	inactive	
CC(C)(NC(=O)[C@@H](N)Cc1ccc(O)cc1)C(=O)N[C@@H](Cc1cc2ccccc2[nH]1)C(=O)N[C@@H](Cc1ccccc1)C(=O)O (H-Y[Aib][Ala(indol-2-yl)]F-OH)		17.2% [at 11.6 µM] (inactive)
CC[C@H]1C2CC3[C@@H]4N(C)c5ccccc5[C@]45C[C@@H]([C@H]2[C@H]5O)N3[C@@H]1O	inactive	
C=C(CO)C(=O)O[C@H]1CC(=C)[C@@H]2C[C@H](O)C(=C)[C@@H]2[C@H]2OC(=O)C(=C)[C@@H]21	inactive	
CC1CCCC(=O)CCC/C=C/c2cc(O)cc(O)c2C(=O)O1 (stereo not given)	inactive	
O=C(OC[C@H]1O[C@@H](Oc2ccc(O)cc2CO)[C@H](O)[C@@H](O)[C@@H]1O)c1ccccc1	inactive	
CC[C@@]1(O)C(=O)OCc2c1cc1n(c2=O)Cc2cc3c(OC)cccc3nc2-1	631 nM (active)	
CC(=O)OC[C@]12C[C@H](O)C(C)=C[C@H]1O[C@@H]1[C@H](O)[C@@H](O)[C@@]2(C)[C@]12CO2	5620 nM (active)	
CC[C@H]1C[C@@H]2CC[C@@H](O2)[C@@H](C)C(=O)O[C@H](CC)C[C@H]2CC[C@H](O2)[C@H](C)C(=O)O[C@@H](C)C[C@@H]2CC[C@@H](O2)[C@@H](C)C(=O)O[C@H](CC)C[C@H]2CC[C@H](O2)[C@H](C)C(=O)O1	224 nM (active)	
CC(=O)OC[C@]12C[C@H](O)C(C)=C[C@H]1O[C@@H]1[C@H](O)[C@@H](OC(C)=O)[C@@]2(C)[C@]12CO2	447 nM (active)	
CO[C@H]1[C@H](O)[C@H](O[C@H]2CC[C@]3(C=O)C4CC[C@]5(C)[C@H](C6=CC(=O)OC6)CC[C@]5(O)C4CC[C@@H]3C2)O[C@@H](C)[C@@H]1O (stereo not given in full)	89.1 nM (active)	
C[C@H]1O[C@@H](n2cnc3c(N)ncnc32)C[C@@H]1O	inactive	
CO[C@H]1[C@@H](O)[C@@H](C)O[C@@H](O[C@@H]2C=C3C(OC(C)=O)CC4(O)C(CC[C@]5(C)[C@@H](C6=CC(=O)OC6)CC[C@]45O)[C@@]3(C)CC2)[C@@H]1O (stereo not given in full)	178 nM (active)	
